From PubChem BioAssay (NCATS)
“And” between values parts separate entries of the source, which are not always exact repeats. Equal entries are not always repeated. Inconclusive results are not listed. Where a call stands in place of a potency, no number is given. The source made the active and inactive calls. Calls come from the whole dose curve.

How the values were obtained:
[1] = Cytotoxicity counterscreen for inhibitors of SARS-CoV-2 cell entry (AID 1645845); settings: cell viability (SARS-CoV-2 entry assay cells); series mostly up to 57.1 µM; note: nearly all actives have a fitted effect of over 50% in size
Procedure, shortened: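 Counterscreen run in the same HEK293-ACE2 line as the pseudotyped-particle entry assay, without particles. Viability after 48 h at 37 C was read as ATP luminescence, scaled between cell-containing and cell-free wells.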

[2] = Primary qHTS to identify inhibitors of SARS-CoV-2 cell entry (AID 1645846); settings: SARS-CoV-2 pseudovirus cell entry assay, luminescence; activity change, negative = inhibition: at 57.1 µM (top of the series) unless noted; series mostly up to 57.1 µM; note: nearly all actives have a fitted effect of over 45% in size; note: potency is the fitted concentration of half-maximal effect
Procedure, shortened: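 Inhibition of spike-mediated entry was scored in human ACE2-transfected Expi293F cells. Particles were MLV-pseudotyped with Wuhan-Hu-1 S carrying a 19-aa C-terminal deletion; signal was luciferase after two days, scaled between spike PP and fusion-protein-free PP.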

Compound | Potency [1] | activity change, negative = inhibition [2] | Potency [2]
C=C1C[C@H]2[C@@H]3C=C(C)C4=CC(=O)CC[C@]4(C)[C@H]3CC[C@]2(C)[C@@]1(OC(C)=O)C(C)=O | inactive | 2.39% | –
CN(C)C(=O)Oc1cccc([N+](C)(C)C)c1 | inactive | -1.02% | –
CCCOc1ccc(C(=O)OCCN(CC)CC)cc1N | inactive | 2.8% and -24.9% | –
C#C[C@]1(OC(C)=O)CC[C@H]2[C@@H]3CCC4=C/C(=N/O)CC[C@@H]4[C@H]3CC[C@@]21CC | inactive | -15.4% | –
CN1CCN(C2=Nc3ccccc3Sc3ccc(Cl)cc32)CC1 | inactive | -10.6% | –
O=C(O)c1cn(-c2ccc(F)cc2)c2cc(N3CCNCC3)c(F)cc2c1=O | inactive | – | inactive
CN(C)CC[C@@H](c1ccc(Cl)cc1)c1ccccn1 | inactive | 0.546% | –
O=C(O)CCNC(=O)c1ccccc1 | inactive | – | inactive
C=CC[N+]1([C@H]2C[C@H]3[C@@H]4CC[C@H]5C[C@H](OC(C)=O)[C@@H](N6CCCCC6)C[C@]5(C)[C@H]4CC[C@]3(C)[C@H]2OC(=O)CC)CCCCC1 | inactive | – | inactive
C[C@H]1COc2c(C3(N)CC3)c(F)cc3c(=O)c(C(=O)O)cn1c23 | inactive | -12.8% | –
O=c1ccc2ccccc2o1 | inactive | – | inactive
CN(C)[C@@H]1C(=O)C(C(=O)NCN2CCCC2)=C(O)[C@@]2(O)C(=O)C3=C(O)c4c(O)cccc4[C@@](C)(O)C3C[C@@H]12 (some centres undefined) | inactive | – | inactive
O=C(O)CNC(=O)c1ccccc1I | inactive | -21.9% | –
N#Cc1cc(NC(=O)C(=O)O)c(Cl)c(NC(=O)C(=O)O)c1 | inactive | 1.2% | –
CCCCC(=O)O[C@]1(C(=O)CO)CC[C@H]2[C@@H]3CCC4=CC(=O)CC[C@]4(C)[C@H]3[C@@H](O)C[C@@]21C | inactive | – | inactive
CCOC(=O)OC(C)OC1=C(C(=O)Nc2ccccn2)N(C)S(=O)(=O)c2ccccc21 (centres undefined) | inactive | – | inactive
CCC(C(=O)OCCN1CCOC(c2ccccc2)C1C)c1ccccc1 (centres undefined) | inactive | -21.8% | –
COc1ccc(CN(CCN(C)C)c2ccccn2)cc1 | inactive | -6.08% | –
Brc1c(NC2=NCCN2)ccc2nccnc12 | inactive | – | inactive
O=C(O)CCC(=O)c1ccc(-c2ccccc2)cc1 | inactive | – | inactive
O=C(OCC(COC(=O)c1cccnc1)(COC(=O)c1cccnc1)COC(=O)c1cccnc1)c1cccnc1 | inactive | -26.9% | –

Compound | Potency [1] | activity change, negative = inhibition [2] | Potency [2]
CC(C)COCC(CN(Cc1ccccc1)c1ccccc1)N1CCCC1 (centres undefined) | inactive | – | 14.1 µM (active)
CCCCOc1ccc(CC(=O)NO)cc1 | inactive | -20.4% and -25.7% | –
C[C@]1(Cn2ccnn2)[C@H](C(=O)O)N2C(=O)C[C@H]2S1(=O)=O | inactive | 1.05% | –
CC(C(=O)O)c1ccc(CC2CCCC2=O)cc1 (centres undefined) | inactive | – | inactive
Cc1cccc(C)c1NC(=O)C(C)N (centres undefined) | inactive | 4.4% | –
CCOC(=O)c1c(N)sc2c1CCN(Cc1ccccc1)C2 | inactive | – | inactive
O=C(O)/C=C/c1ccc(Cn2ccnc2)cc1 | inactive | – | inactive
Cc1ccc(C(=O)Nc2ccc(S(=O)(=O)O)c3cc(S(=O)(=O)O)cc(S(=O)(=O)O)c23)cc1NC(=O)c1cccc(NC(=O)Nc2cccc(C(=O)Nc3cc(C(=O)Nc4ccc(S(=O)(=O)O)c5cc(S(=O)(=O)O)cc(S(=O)(=O)O)c45)ccc3C)c2)c1 | inactive | -17.2% [at 27.1 µM] | –
CC1(C)O[C@@H]2C[C@H]3[C@@H]4C[C@H](F)C5=CC(=O)C=C[C@]5(C)[C@H]4[C@@H](O)C[C@]3(C)[C@]2(C(=O)CO)O1 | inactive | 12.8% and -23.3% | –
NC(N)=N/N=C/c1c(Cl)cccc1Cl | inactive | -25.8% | –
COc1ccnc2c1CCCCC2S(=O)c1nc2ccccc2[nH]1 (centres undefined) | inactive | -18.8% | –
CNC(=O)c1cnn(-c2nc(N)c3ncn([C@@H]4O[C@H](CO)[C@@H](O)[C@H]4O)c3n2)c1 | inactive | – | inactive
CC1(C)[C@@H](OC(=O)CCC(=O)O)CC[C@]2(C)[C@H]3C(=O)C=C4[C@@H]5C[C@@](C)(C(=O)O)CC[C@]5(C)CC[C@@]4(C)[C@]3(C)CC[C@@H]12 | inactive | – | inactive
CCCC(=O)OC[C@@H](OC(=O)CCC)[C@@H](OC(=O)CCC)[C@H](Cn1c2nc(=O)[nH]c(=O)c-2nc2cc(C)c(C)cc21)OC(=O)CCC | inactive | -16.8% | –
COc1ccc2c(c1OC)C(=O)O[C@@H]2[C@H]1c2c(cc3c(c2OC)OCO3)CCN1C | inactive | -12.9% | –
CCOC(=O)OCC/C(SC(=O)OCC)=C(\C)N(C=O)Cc1cnc(C)nc1N | inactive | – | inactive
CCc1cccc2c3c([nH]c12)C(CC)(CC(=O)O)OCC3 (centres undefined) | inactive | – | inactive
Cc1c(C)c2c(c(C)c1OC(=O)CCC(=O)OCCO)CC[C@@](C)(CCC[C@H](C)CCC[C@H](C)CCCC(C)C)O2 | inactive | – | 28.2 µM (active)
CCC(=O)O[C@]1(C(=O)SCF)[C@H](C)C[C@H]2[C@@H]3C[C@H](F)C4=CC(=O)C=C[C@]4(C)[C@@]3(F)[C@@H](O)C[C@@]21C | inactive | – | inactive
Oc1cc(O)c2c(c1)O[C@H](c1ccc(O)c(O)c1)[C@H](O)C2 | inactive | -5.55% | –
Cc1c(-c2ccccc2)oc2c(C(=O)OCCN3CCCCC3)cccc2c1=O | inactive | -5.61% | –
